Test results reported in ChEMBL document CHEMBL3433997, “St. Jude Leishmania screening dataset” (2016).
“And” between values parts separate entries of the source, which are not always exact repeats. Equal values may be shown once.

target: Solute carrier family 2, facilitated glucose transporter member 1 (Homo sapiens) (UniProt P11166); test: ST_JUDE_LEISH: Cytotoxicity at 2uM final concentration against transgenic Leishmania Mexicana promastigotes LmGLUT1 that are glucose transport deficient and complemented with the human glucose transporter GLUT1. Activity is measured by DNA content using SYBR green in vitro; type: functional
Sequence (P11166 whole entry): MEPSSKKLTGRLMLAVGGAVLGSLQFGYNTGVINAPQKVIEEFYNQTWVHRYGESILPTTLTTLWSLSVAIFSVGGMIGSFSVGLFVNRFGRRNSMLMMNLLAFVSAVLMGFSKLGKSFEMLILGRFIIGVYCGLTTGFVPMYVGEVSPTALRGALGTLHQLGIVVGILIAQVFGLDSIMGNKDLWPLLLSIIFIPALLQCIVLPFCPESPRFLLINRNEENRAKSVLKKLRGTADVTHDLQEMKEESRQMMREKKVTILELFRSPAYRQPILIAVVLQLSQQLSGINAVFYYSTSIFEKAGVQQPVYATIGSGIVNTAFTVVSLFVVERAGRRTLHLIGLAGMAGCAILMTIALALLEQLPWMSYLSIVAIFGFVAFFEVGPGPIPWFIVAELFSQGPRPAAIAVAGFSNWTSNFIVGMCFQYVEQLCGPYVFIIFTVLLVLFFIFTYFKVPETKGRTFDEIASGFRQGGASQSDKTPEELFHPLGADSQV

Row | Compound | inhibition
1 | CC(C)Nc1ccc(Nc2ccnc3cc4ccccc4cc23)cc1 | 1.19%
2 | O=C(/C=C/c1ccc(Cl)c(Cl)c1)NCCCCCN1CCCC(CNC(=O)/C=C/c2ccccc2)C1 (stereo not given) | -0.59%
3 | O=C(NC1CCN(c2ccnc3cc(Cl)ccc23)C1)c1ccc(F)cc1F (stereo not given) | 1.51%
4 | O=S(=O)(c1csc2ccccc12)N(CCC(O)(C(F)(F)F)C(F)(F)F)Cc1cccc(O)c1 | -1.82%
5 | COc1cc(Cl)c(C)cc1-n1cc(C(=O)c2cc(Br)ccc2O)cc(C#N)c1=O | -0.77%
6 | COc1ccc2ncc(F)c(CCN3CCC(NCc4cc(Br)c5c(c4)OCCO5)CC3)c2n1 | 18.9%
7 | O=C(N1CCN(c2cccc(C(F)(F)F)c2)CC1)C(Cl)(Cl)Cl | 0.96%
8 | CC(=O)Nc1ccc(C(=O)Nc2cccc(-c3ccc(-c4nc5cc(F)ccc5[nH]4)cc3)c2)cn1 | -1.01%
9 | Cc1cc(N[C@@H](Cc2ccccc2)C(=O)Nc2ccccc2)nc(NCCc2cccnc2)n1 | 10.6%
10 | CC(=O)Nc1ccc(CN2CCc3ccc(NS(=O)(=O)c4cccc(OCc5ccc(Cl)cc5)c4)cc3CC2)s1 | 2.65%
11 | CC(CON1C(N)=NC(N)=NC1(C)C)Cc1ccc(Cl)cc1Cl (stereo not given) | -0.6%
12 | c1ccc(-c2cc(NCCNc3cc(-c4ccccc4)nc4ccccc34)c3ccccc3n2)cc1 | -1.99%
13 | COc1ccc(CN(C)CCOc2ccc(NC(=O)c3cccc4c(=O)cc(-c5ccccc5)[nH]c34)cc2)cc1OC | 0.9%
14 | Nc1c(Cl)cc(C(O)CNCCCCCCCCCc2ccccn2)cc1Cl (stereo not given) | 0.94%
15 | COc1ccc(NC(=O)N2CCCN(CCCCCNC(=O)/C=C/c3ccc(C(F)(F)F)cc3)CC2)cc1Cl | -0.26%
16 | CN(C)c1ccc(C(c2ccc(N(C)C)cc2)c2cc([N+](=O)[O-])ccc2Cl)cc1 | 0.57%
17 | c1cc(-c2ccc(CN3CCN(c4ccncc4)CC3)cc2)cc(-c2nc3ccccc3[nH]2)c1 | 1.81%
18 | CN=c1nc(NN=Cc2ccccc2Cl)[nH]c(=Nc2cccc(C(F)(F)F)c2)[nH]1 | 8.53%
19 | O=C(Nc1cccc(-c2cccc(-c3nc4ccccc4[nH]3)c2)c1)c1ccncc1 | 4.03%
20 | COCC(C)n1c(SCC(=O)Nc2cc(C(F)(F)F)ccc2Cl)nc2ccccc2c1=O (stereo not given) | 6.25%

Row | Compound | inhibition
21 | CC(=O)Nc1ccc(C(=O)Nc2cccc(-c3cccc(-c4nc5cccc(C)c5[nH]4)c3)c2)cn1 | 4.29%
22 | CC(NC(=O)c1ccc(O)c(-c2ccc(Cl)c(Cl)c2)c1)C(=O)NCCN1CCOCC1 (stereo not given) | 1.85%
23 | CN(C)c1ccc(NC2=NC(N)=NC(C)(C)N2)cc1 | 0.38%
24 | O=C(Nc1ccc(-c2cccc(-c3nc4ccccc4[nH]3)c2)cc1)c1cnn2cccnc12 | 7.76%
25 | NC(=O)Nc1ccc2cn[nH]c2c1 | -0.02%
26 | COc1ccc2nccc([C@@H](O)CN3CCC(NS(=O)(=O)c4cc5c(cc4Cl)SCC(=O)N5)CC3)c2c1 | 1.57%
27 | OC(c1cc(C(F)(F)F)nc2c(F)cccc12)C1CCCCN1 (stereo not given) | 0.27%
28 | COc1ccc(N2CCN(CCc3ccc(NC(=O)c4ccc([N+](=O)[O-])cc4)cc3)CC2)c(OC)c1 | 9.1%
29 | CO[C@H](C)[C@H](NC(=O)[C@H](CC(C)C)[C@H](CCC(F)(F)F)N(O)C=O)C(=O)Nc1nccs1 | 4.95%
30 | OCc1c(Cl)cc(Cl)cc1CNCCCNc1nc2ccccc2[nH]1 | 5.72%
31 | CC(C)CNC(=O)c1ccnc(-c2ccc(CNCCCc3ccccc3)cc2)c1 | 2.32%
32 | Cc1cc(N2CC=CCC2)nc(NC(=N)Nc2ccc(Cl)cc2)n1 | 6.87%
33 | O=C(Nc1cccc(C(F)(F)F)c1)NC1CCN(c2ccnc3cc(Cl)ccc23)CC1 | 1.6%
34 | COc1ccc(NCc2cccc(-c3cccc(CNCCc4ccccc4)c3)c2)cc1 | 0%
35 | COC(=O)c1ccc(OCC(C)NCC(O)c2cccc(C(F)(F)F)c2)cc1 (stereo not given) | 10.7%
36 | Cc1cc(=O)c(-c2ccc(Oc3cccc(C(F)(F)F)c3)cc2)c(C)[nH]1 | 0.14% and -4.84%
37 | COc1c(C=NNc2nc(=Nc3ccccc3)[nH]c(=Nc3ccccc3)[nH]2)ccc(Br)c1O | 11.3%
38 | CC(=O)Nc1ncc(C(=O)Nc2cccc(-c3cccc(-c4nc5cccc(C)c5[nH]4)c3)c2)s1 | 3.02%
39 | CC(C)(C)c1ccc(NC(=O)N[C@@H]2CCN(c3ccnc4ccccc34)C2)cc1 | 0.09%
40 | CCOC(=O)c1c(-c2ccccc2)nc2c(sc3ccccc32)c1O | 5.5%
